Measured values: the supplement of paper PMC13380429

Tested on: Vero E6 infected with SARS-CoV-2
Assay: inhibition of SARS-CoV-2 cytopathic effect; higher = more antiviral protection, active = above 15
Conditions: 48 h

Measured: inhibition of SARS-CoV-2 cytopathic effect

CC1=CC(=C(c2ccc(N)cc2)c2ccc(N)cc2)C=CC1=N [basic-fuchsin]
inactive: 1 nM 0.76% | 8.33 nM 0.35% | 100 nM 1.45% | 833.33 nM -0.79% | 10000 nM -17.1%

NC1=N[C@@](c2cccc(-c3cncnc3)c2)(c2ccnc(C(F)F)c2)c2cccc(F)c21
inactive: 1 nM 0.77% | 8.33 nM -1.06% | 100 nM -1.46% | 833.33 nM -0.56% | 10000 nM -2.76%

CNc1nc(-c2ccc3c(N)n[nH]c3c2)cc(N2C[C@@H](C(=O)NC3CCCCC3)CC[C@H]2C)n1
inactive: 1 nM 2.6% | 8.33 nM 3.93% | 100 nM 1.23% | 833.33 nM 0.1% | 10000 nM -5.35%

OC[C@H]1O[C@H](O[C@]2(CCl)O[C@H](CCl)[C@@H](O)[C@@H]2O)[C@H](O)[C@@H](O)[C@H]1Cl [sucralose]
inactive: 1 nM 0.95% | 8.33 nM 0.58% | 100 nM 0.66% | 833.33 nM -0.54% | 10000 nM -0.48%

COc1ccc(Cn2ccc3ccc(C(=O)NO)cc32)cc1
inactive: 1 nM 0.35% | 8.33 nM 0.42% | 100 nM 3.29% | 833.33 nM 1.7% | 10000 nM -2.47%

Oc1cc2c(cc1O)CN(C(=S)NCCc1ccc(Cl)cc1)CCC2 [capsazepine]
inactive: 1 nM -5.03% | 8.33 nM -2.95% | 100 nM -0.11% | 833.33 nM -0.65% | 10000 nM 3.42%

O=C(O)CCC(=O)Nc1ccc(S(=O)(=O)Nc2nccs2)cc1 [succinylsulfathiazole]
inactive: 1 nM -0.25% | 8.33 nM 0.46% | 100 nM 0.51% | 833.33 nM 0.85% | 10000 nM -0.56%

O=C1[O][SbH]23[O]C(=O)C([O]2)C2[O][SbH]4([O]C(=O)C([O]4)C1[O]3)[O]C2=O [antimonyl]
inactive: 1 nM 0.49% | 8.33 nM 0.38% | 100 nM -2.02% | 833.33 nM 0.19% | 10000 nM -10.4%

CC1(C)CNc2cc(NC(=O)c3cccnc3NCc3ccncc3)ccc21 [motesanib]
inactive: 1 nM -2.26% | 8.33 nM -1.53% | 100 nM -1.67% | 833.33 nM 1.7% | 10000 nM 1.82%

O=C(N/N=C/c1ccc([N+](=O)[O-])o1)c1cc([N+](=O)[O-])cc([N+](=O)[O-])c1O [nifursol]
inactive: 1 nM 0.19% | 8.33 nM 3.21% | 100 nM 2.56% | 833.33 nM 2.62% | 10000 nM 2.82%

O=C(Nc1cc(-c2ccccc2)nn1-c1ccccc1F)c1ccc([N+](=O)[O-])cc1
inactive: 1 nM -0.89% | 8.33 nM 1.45% | 100 nM 1.23% | 833.33 nM -3.16% | 10000 nM 2.79%

Oc1ccc(Cl)cc1 [parachlorophenol]
inactive: 1 nM 1.78% | 8.33 nM -0.13% | 100 nM 1.68% | 833.33 nM 2.25% | 10000 nM -1.37%

CS(=O)(=O)OC[C@H](O)[C@@H](O)COS(C)(=O)=O [treosulfan]
inactive: 1 nM 0.41% | 8.33 nM 0.48% | 100 nM -0.46% | 833.33 nM 0.71% | 10000 nM 1.56%

C[N+]1(C)[C@@H]2CC[C@H]1C[C@@H](OC(=O)C(O)c1ccccc1)C2 (stereo not given in full) [homatropine-methylbromide]
inactive: 1 nM 0.79% | 8.33 nM 1.12% | 100 nM 0.14% | 833.33 nM 0.62% | 10000 nM 0.96%

CC(=O)Nc1ccc(OCC(O)CNC(C)C)cc1 (stereo not given) [practolol]
inactive: 1 nM 0.44% | 8.33 nM 0.3% | 100 nM 0.26% | 833.33 nM 2.84% | 10000 nM 5.44%

COc1cccc2c1C(=O)c1c(O)c3c(c(O)c1C2=O)C[C@@](O)(C(=O)CO)C[C@@H]3O[C@H]1C[C@H](N2CCO[C@H](OC)C2)[C@H](O)[C@H](C)O1 [nemorubicin]
inactive: 1 nM 1.94% | 8.33 nM -5.08% | 100 nM -8.02% | 833.33 nM -7.55% | 10000 nM -7.13%

CCCCCCCCCCCCCCCC(=O)C(F)(F)F
inactive: 1 nM -1.4% | 8.33 nM 0.3% | 100 nM -10.8% | 833.33 nM -13.2% | 10000 nM -0.25%

CCN(CCO)CCCC(C)Nc1ccnc2cc(Cl)ccc12 (stereo not given) [hydroxychloroquine]
inactive: 1 nM -0.29% | 8.33 nM 2.78% | 100 nM -0.76% | 833.33 nM 0% | 10000 nM -0.85%

Ic1cncc(OC[C@@H]2CCN2)c1
inactive: 1 nM 0.24% | 8.33 nM -0.44% | 100 nM 0.14% | 833.33 nM 1.07% | 10000 nM -0.56%

COc1cccc([C@@H](C)NCCCc2ccccc2Cl)c1 [tecalcet]
inactive: 1 nM 1.64% | 8.33 nM 1.12% | 100 nM 3.52% | 833.33 nM -0.64% | 10000 nM -3.1%

CO/N=C(\C(=O)N[C@@H]1C(=O)N2C(C(=O)O)=C(CSC(=O)c3ccco3)CS[C@H]12)c1csc(N)n1
inactive: 1 nM -0.19% | 8.33 nM -0.66% | 100 nM -1.18% | 833.33 nM -0.09% | 10000 nM -0.18%

Cc1noc(NS(=O)(=O)c2ccc(N)cc2)c1C [sulfafurazole]
inactive: 1 nM -0.27% | 8.33 nM -1.19% | 100 nM 0.89% | 833.33 nM -1.49% | 10000 nM 0.12%

CC1(C)O[C@H]2CC(=O)OC[C@]23[C@H]2CC[C@@]4(C)[C@H](c5ccoc5)OC(=O)[C@H]5O[C@]54[C@]2(C)C(=O)C[C@@H]13 [limonin]
inactive: 1 nM -0.51% | 8.33 nM -0.42% | 100 nM -2.25% | 833.33 nM -1.69% | 10000 nM -2.49%

COc1ccccc1N1CCN(CCCCNC(=O)c2ccc3ccccc3c2)CC1
inactive: 1 nM -1.05% | 8.33 nM 0.24% | 100 nM 1.14% | 833.33 nM -0.36% | 10000 nM -6.44%

CCOC(=O)Nc1ccc(NCc2c(C)cc(C)cc2C)cc1N
inactive: 1 nM 0.63% | 8.33 nM 1.07% | 100 nM -0.41% | 833.33 nM -0.67% | 10000 nM 2.16%

N[C@H](Cc1ccccc1)C(=O)O [D-phenylalanine]
inactive: 1 nM 2.99% | 8.33 nM -0.14% | 100 nM 2.52% | 833.33 nM 0.27% | 10000 nM 0.05%

CC1=C(C(=O)OC(C)C)C(c2cccc([N+](=O)[O-])c2)C(C(=O)OC2CN(C(c3ccccc3)c3ccccc3)C2)=C(N)N1 (stereo not given) [azelnidipine]
inactive: 1 nM 3.44% | 8.33 nM 1.14% | 100 nM -0.26% | 833.33 nM 0.91% | 10000 nM -6.87%

CC1(C)C(/C=C/C=C/C=C/C=C2\N(CCCCS(=O)(=O)O)c3ccc4ccccc4c3C2(C)C)=[N+](CCCCS(=O)(=O)[O-])c2ccc3ccccc3c21 [indocyanine-green]
inactive: 1 nM -0.13% | 8.33 nM 1.53% | 100 nM 0.85% | 833.33 nM 1.22% | 10000 nM 0.23%

N[C@@H](CCC(=O)N[C@@H](CSN=O)C(=O)NCC(=O)O)C(=O)O [S-nitrosoglutathione]
inactive: 1 nM 0.29% | 8.33 nM 0.8% | 100 nM -1.28% | 833.33 nM -3.1% | 10000 nM -0.66%

O=C(Nc1nc2ccc(NC(=O)C34CC5CC(CC(C5)C3)C4)cc2s1)c1ccccc1
inactive: 1 nM 1.55% | 8.33 nM 3.1% | 100 nM 0.95% | 833.33 nM 2.14% | 10000 nM -6.77%

O=C(O)C1(C(=O)O)CCC1.[NH2-].[NH2-].[Pt+2] [carboplatin]
inactive: 1 nM 2.35% | 8.33 nM 3.65% | 100 nM 4.49% | 833.33 nM 9.87% | 10000 nM 4.39%

NC(=O)C[S+]([O-])C(c1ccccc1)c1ccccc1 (stereo not given)
inactive: 1 nM -2.5% | 8.33 nM -3.65% | 100 nM -0.185% | 833.33 nM -1.01% | 10000 nM -3.77%

CN[C@H]1C(=O)N[C@@H]2Cc3ccc(cc3)Oc3cc4cc(c3O[C@@H]3O[C@H](C(=O)O)[C@@H](O)[C@H](O)[C@H]3NC(=O)CCCCCCCCC(C)C)Oc3ccc(cc3Cl)[C@@H](O)[C@@H]3NC(=O)[C@H](NC(=O)[C@@H]4NC(=O)[C@@H](NC2=O)c2cc(cc(O)c2Cl)Oc2cc1ccc2O)c1ccc(O)c(c1)-c1c(O[C@H]2O[C@H](CO)[C@@H](O)[C@H](O)[C@@H]2O)cc(O)cc1[C@@H](C(=O)NCCCN(C)C)NC3=O [dalbavancin]
inactive: 1 nM -5.95% | 8.33 nM -0.74% | 100 nM -2.73% | 833.33 nM -0.14% | 10000 nM 1.46%

CCCCNc1ncc2c(-c3ccc(CN4CCN(C)CC4)cc3)cn([C@H]3CC[C@H](O)CC3)c2n1
inactive: 1 nM 1.92% | 8.33 nM 2.77% | 100 nM -0.22% | 833.33 nM -9.69% | 10000 nM 7.04%

NC(=O)c1ccc2[nH]ccc2c1
inactive: 1 nM -2.02% | 8.33 nM 0.22% | 100 nM 0.99% | 833.33 nM 0.03% | 10000 nM 3.72%

O=C(O)C(Cc1ccccc1[N+](=O)[O-])=NNc1nc(-c2ccc(Cl)c(Cl)c2)cs1
inactive: 1 nM 4.49% | 8.33 nM -0.65% | 100 nM -1.01% | 833.33 nM 3.78% | 10000 nM 0.02%

CCOc1cc(C=O)ccc1O [ethyl-vanillin]
inactive: 1 nM -2.26% | 8.33 nM 2.03% | 100 nM -1.95% | 833.33 nM -0.96% | 10000 nM -1.21%
